This is part of a sample that, as a whole, favours compounds with a hit. Of some 83,000 tested, about 20% had one in any assay.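 Growth was measured after 48 h exposure to one concentration of compound in 96-well plates. Values under 10 count as active.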 A number with no mark means an inactive call. Active and inactive are the calls of the source.

The test deals with SK-OV-3 ovarian. Nature of the test: NCI-60 one-dose screen, 48 h (100 = growth as untreated, 0 = no growth, -100 = all killed). As to conditions: 10 µM unless noted.
Take `O=S(=O)(NCCNc1nccc(-n2cnc3ccccc32)n1)c1ccc(Br)cc1`: the growth is 99.9%.

Take `NS(=O)(=O)c1ccc(Nc2nc(N/N=C/c3ccccn3)nc(Nc3ccccc3)n2)cc1`: the growth was -31.4% (active).

As for `NC(N)=Nc1ccc(Oc2cccc(Nc3ccc(Br)c(C(F)(F)F)c3)c2)cc1`, the growth was 67.4%.

In the case of `O=c1[nH]c2ccccc2cc1CSc1ccccc1Nc1nccc(-c2ccc(Cl)cc2)n1`, the growth was 112%.

For `COc1ccccc1C(=O)Nc1cccc2c1C(=O)C(=O)C=C2`, the growth is 114%.

For `CCO/C=N/C1=C(C#N)C(c2ccc(F)cc2)c2sc3c(C)cccc3c2O1` (centres undefined), the growth was 66.6%.

As for `O=C(NNc1nc2cc(F)ccc2n2c(CN3CCCC3)ccc12)c1cnccn1`, the growth is 16.8%.

For the compound `COc1cc(-c2nn(C(C)(C)C)cc2-c2ccnc(NCCCNS(=O)(=O)c3ccccc3)n2)ccc1Cl`, the growth was 103%.

`O=C(NCc1ncc[nH]1)c1ccc(-c2nc3ccc4[nH]ncc4c3c3c2CCCC3)cc1`: the growth is -16.8% (active).

On to `O=C(NNc1nc2cc(F)ccc2n2c(CO)ccc12)c1cnccn1`, for which the growth was 9.3% (active).

Take `O=[N+]([O-])c1cc(/C=N/Nc2nc(N/N=C/c3ccc(Cl)c([N+](=O)[O-])c3)nc(N3CCCCC3)n2)ccc1Cl`: the growth is 98.8%.

Take `COc1c(N2CC3CCCNC3C2)c(F)cc2c(=O)c(C(=O)N/N=C/c3ccccc3)cn(C3CC3)c12` (centres undefined): the growth was 111%.

As to `O=C(CNc1nc(-c2cccc([N+](=O)[O-])c2)cs1)Nc1cccc(Cl)c1`, the growth was 107%.

Turning to `O=S(=O)(NCCNc1nccc(-n2cnc3ccccc32)n1)c1ccc(C(F)(F)F)cc1`, the growth is 62.2%.

On to `CC(C)(C)c1ccc(C(=O)Nc2sc3c(c2C(N)=O)CC/C(=N\O)C3)cc1`, for which the growth is 35.1%.

Regarding `CC(=O)c1nnn(-c2c(C(=O)n3nc(C)cc3C)sc(=S)n2-c2ccccc2)c1C`, the growth is 108%.

Consider `CNC(=O)c1c(NC(=O)c2ccccc2C(F)(F)F)sc2c1CCC(=O)C2`, for which the growth is 95.7%.

Regarding `O=C(NNc1nc2cc(F)c(F)cc2n2cccc12)c1cnccn1`, the growth was 30.5%.

On to `COc1cc(Nc2c(C#N)cnn3cc(-c4cnn(CC(C)(C)O)c4)cc23)ccc1Cl`, for which the growth was 4.19% (active).

For the compound `CCCCCCCn1cc2c(N[C@H](C)c3ccccc3)ncnc2n1`, the growth was 117%.

On to `O=C(Cn1cc(-c2ccccc2)nn1)Nc1nc(-c2ccc(Cl)cc2)cs1`, for which the growth is 94.7%.

`CCOC(=O)C(=O)CC(=O)N1C(=S)NC(=O)C1CC(C)C` (centres undefined): the growth was 122%.

On to `O=C1Nc2ccccc2/C1=C/c1ccc(CO)n1-c1ccc(Cl)cc1`, for which the growth was 80%.

On to `CCO/C=N/C1=C(C#N)C(c2ccc(OC)cc2)c2sc3c(CC)cccc3c2O1` (centres undefined), for which the growth was 66.6%.

Regarding `O=C1[C@@H]2Cc3c([nH]c4ccccc34)[C@H](c3c(Cl)cccc3Cl)N2C(=O)CN1C1CCN(CC2CCCCC2)CC1`, the growth was 123%.

In the case of `Cc1nn(-c2ccccc2)c2ncnc(N/N=C/c3cccc(O)c3)c12`, the growth is 88.4%.

With `CS(=O)(=O)Nc1cc(-c2ccc3ncc(C#N)c(NCc4cccc(F)c4)c3c2)cnc1Cl`, the growth was -18.2% (active).

As to `Cc1ccc(-n2cc(/C=C/C(=O)c3ccc(O)cc3)c(-c3ccc(S(C)(=O)=O)cc3)n2)cc1`, the growth is 94.9%.

Turning to `CC1(C)NCCC[C@]2(C)[C@H]3C/C(=N\O)C4[C@@H]5C[C@@](C)(CO)CC[C@]5(C)CC[C@@]4(C)[C@]3(C)CC[C@@H]12` (some centres undefined), the growth was 107%.

For `C#CCNC1CCC(c2csc(C#C)n2)=C1C` (centres undefined), the growth is 92.7%.

With `NS(=O)(=O)c1ccc(Nc2nc(Nc3ccccc3)nc3nnc(SCC(=O)NC4CCCCC4)n23)cc1`, the growth was 105%.

Regarding `O=C(CNc1nc(-c2cccc([N+](=O)[O-])c2)cs1)Nc1cccc([N+](=O)[O-])c1`, the growth was -23.9% (active).

Consider `O=C(CSc1nc2ccccc2c(=O)n1-c1ccc(Cl)cc1)N/N=C/c1ccc(N2CCCCC2)cc1`, for which the growth is 30.1%.

With `O=C(c1ccc(Cl)cc1)C1[C@H](c2ccc(Cl)cc2)[C@@H](c2ccccc2)NC12C(=O)Nc1ccccc12` (some centres undefined), the growth was 102%.

Consider `CC(=O)c1ccc(Nc2nc(SCC(C)C)nc(-c3ccc(F)cc3)c2C#N)cc1`, for which the growth is 114%.

In the case of `Fc1ccc(-c2cc3nc(C(Cl)Cl)nc(-c4ccc(F)cc4)n3n2)cc1`, the growth was -29.2% (active).

Take `CNc1ncc2cc(-c3ccc(-c4ncccc4F)cc3Cl)c(=O)n(CC3OCC(N)CO3)c2n1` (centres undefined): the growth was 75.8%.

Take `C#C[C@]1(O)CC[C@H]2[C@@H]3CC=C4c5sc(-c6ccc7c(c6)OCO7)nc5CC[C@]4(C)[C@H]3CC[C@@]21C`: the growth is 52.3%.

In the case of `C=CCn1c(SCC(=O)Nc2ccc(C(=O)/C=C/c3ccc(C)cc3)cc2)nnc1-c1c[nH]c2ccccc12`, the growth is 105%.

Values taken from PubChem BioAssay (NCI).
